# From the supplement of paper PMC3545927
# The other results are listed elsewhere or left out. How many sequences the whole screen found active is unknown.
# B1: HC144 (peptide)
# chain: CAEVVTLTWVAGNASASA
# B2: HC1415 (peptide)
# chain: CACSLTPPHSAGNASASA
# B3: HC1335 (peptide)
# chain: CATRSFGSSSAGNASASA
# B4: FS-572 (peptide)
# chain: CATSSSRKRSAGNASASA
# B5: FS-100 (peptide)
# chain: CATRSVRKRSAGNASASA
# B6: HC1508 (peptide)
# chain: CAGYRRCRASAGNASASA
# B7: HC1311 (peptide)
# chain: CAWKKPDYEPAGNASASA
# B8: FS-674 (peptide)
# chain: CAKKMRVWRDAGNASASA
# B9: HC166 (peptide)
# chain: CANKRNTNRRAGNASASA
# B10: FS-263 (peptide)
# chain: CAKTTRKKRNAGNASASA
# B11: HC163 (peptide)
# chain: CAPKPQKKNKAGNASASA
# B12: HC1449 (peptide)
# chain: CAARLIVFPDAGNASASA
# B13: FS-902 (peptide)
# chain: CAYRHRKKRNAGNASASA
# B14: HC1322 (peptide)
# chain: CAPVPPPRKKAGNASASA
# B15: HC164 (peptide)
# chain: CAPQKKNKRNAGNASASA
# B16: FS-2867 (peptide)
# chain: CAKKKRMAMAAGNASASA
# B17: HC165 (peptide)
# chain: CAKKNKRNTNAGNASASA
# B18: HC2012 (peptide)
# chain: CAVECCSMSYAGNASASA
# B19: HC352 (peptide)
# chain: CAAETHVTGGAGNASASA
# B20: HC1250 (peptide)
# chain: CASHITAEAAAGNASASA
# B21: HC1435 (peptide)
# chain: CADNVTPIDTAGNASASA
# B22: HC515 (peptide)
# chain: CAIASWAIKWAGNASASA
# B23: HC505 (peptide)
# chain: CALIHLHQNIAGNASASA
# B24: HC2015 (peptide)
# chain: CAVHCCSMSYAGNASASA
# B25: HC1161 (peptide)
# chain: CAPQLPGIPFAGNASASA
# B26: HC1861 (peptide)
# chain: CATNPCSGSWAGNASASA
# B27: HC2172 (peptide)
# chain: CAEEVTSTWVAGNASASA
# B28: FS-42 (peptide)
# chain: CAKKMRNKRNAGNASASA
# B29: FS-1352 (peptide)
# chain: CAKTLRTKRNAGNASASA
# B30: HC2548 (peptide)
# chain: CASTPCSAWLAGNASASA
# B31: HC2431 (peptide)
# chain: CADREVPCHRAGNASASA
# B32: HC54 (peptide)
# chain: CATTPCSGSWAGNASASA
# B33: HC444 (peptide)
# chain: CAPPCVIGGAAGNASASA
# B34: FS-2182 (peptide)
# chain: CARRRRYKKKAGNASASA
# B35: FS-2235 (peptide)
# chain: CARRRRYEGHAGNASASA
# B36: FS-3232 (peptide)
# chain: CARRRRYAVAAGNASASA
# B37: FS-1786 (peptide)
# chain: CARRRRLRTAAGNASASA
# B38: FS-2801 (peptide)
# chain: CARRRRYALSAGNASASA
# B39: FS-1787 (peptide)
# chain: CARRRRLYWGAGNASASA
# B40: HC1587 (peptide)
# chain: CALIARDQLEAGNASASA
# B41: FS-438 (peptide)
# chain: CAGTQRLTRAAGNASASA
# B42: FS-1591 (peptide)
# chain: CAGRSRASRGAGNASASA
# B43: FS-658 (peptide)
# chain: CAGRQRKPRPAGNASASA
# B44: HC595 (peptide)
# chain: CAGRDAVILLAGNASASA
# B45: FS-1205 (peptide)
# chain: CAGRSRSRRAAGNASASA
# B46: FS-594 (peptide)
# chain: CAGRSRRPRLAGNASASA
# B47: FS-241 (peptide)
# chain: CAGHSRSRRAAGNASASA
# B48: FS-15 (peptide)
# chain: CACRARGMRAAGNASASA
# Molecular target: furin, P09958
# Sequence (P09958 whole entry): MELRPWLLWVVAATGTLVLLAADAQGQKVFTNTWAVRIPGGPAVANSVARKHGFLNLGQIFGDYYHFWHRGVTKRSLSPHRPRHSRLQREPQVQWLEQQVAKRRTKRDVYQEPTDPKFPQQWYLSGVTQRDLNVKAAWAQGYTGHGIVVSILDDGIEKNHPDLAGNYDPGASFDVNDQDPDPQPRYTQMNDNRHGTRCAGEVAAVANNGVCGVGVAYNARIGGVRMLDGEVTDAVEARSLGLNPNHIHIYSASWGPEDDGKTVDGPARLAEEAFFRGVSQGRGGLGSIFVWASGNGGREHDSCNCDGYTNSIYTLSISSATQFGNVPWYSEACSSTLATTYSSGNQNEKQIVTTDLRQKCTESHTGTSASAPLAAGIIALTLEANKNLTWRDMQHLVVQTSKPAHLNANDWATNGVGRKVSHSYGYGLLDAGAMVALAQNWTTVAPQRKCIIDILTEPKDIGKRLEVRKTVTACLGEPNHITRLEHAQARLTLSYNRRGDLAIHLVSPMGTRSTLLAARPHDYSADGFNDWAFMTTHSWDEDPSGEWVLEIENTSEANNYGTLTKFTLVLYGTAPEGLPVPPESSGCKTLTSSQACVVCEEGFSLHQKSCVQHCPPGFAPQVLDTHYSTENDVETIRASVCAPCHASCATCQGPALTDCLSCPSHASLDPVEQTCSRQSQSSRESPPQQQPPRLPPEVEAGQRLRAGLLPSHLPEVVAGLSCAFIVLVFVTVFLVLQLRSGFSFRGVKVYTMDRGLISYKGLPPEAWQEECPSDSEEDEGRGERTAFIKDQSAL
# Assay: furin cleavage Z-score vs untreated control; higher = more cleavage, active = 3.5 or more, inactive = 1 or less, 8 variable residues between constant flanks
# How it was run: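 The cleavage Z-score is the log read count relative to furin-free reactions, lowess-adjusted and scaled by median absolute deviation. Counts came from sequencing DNA released from bead-bound 8-mer peptide–cDNA fusions after digestion with purified furin for 7.5, 15 or 30 min.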
# 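Also: purified furin at 1:10 enzyme:substrate in 50 mM HEPES pH 7.5.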
Sequence,furin cleavage Z-score (7.5 min),furin cleavage Z-score (15 min),furin cleavage Z-score (30 min)
B1,0.108 (inactive),1.05,-0.447 (inactive)
B2,-1.29 (inactive),-4.97 (inactive),-1.14 (inactive)
B3,0.518 (inactive),-0.799 (inactive),-0.228 (inactive)
B4,1.17,0.258 (inactive),1.99
B5,10 (active),8.16 (active),6.31 (active)
B6,0.58 (inactive),-0.0246 (inactive),0.472 (inactive)
B7,-0.0824 (inactive),-0.0771 (inactive),0.0457 (inactive)
B8,4.34 (active),5.37 (active),5.78 (active)
B9,0.476 (inactive),1.53,-0.249 (inactive)
B10,7.57 (active),8.3 (active),5.21 (active)
B11,-1.39 (inactive),-0.337 (inactive),-0.509 (inactive)
B12,-1.5 (inactive),-0.858 (inactive),-0.313 (inactive)
B13,2.85,1.03,-0.551 (inactive)
B14,0.00444 (inactive),1.55,0.99 (inactive)
B15,5.11 (active),6.33 (active),5.55 (active)
B16,-0.103 (inactive),0.494 (inactive),1.89
B17,4.17 (active),6.77 (active),5.31 (active)
B18,0.483 (inactive),1.15,0.164 (inactive)
B19,-0.704 (inactive),-0.0263 (inactive),-0.814 (inactive)
B20,-0.151 (inactive),-1.71 (inactive),-1.91 (inactive)
B21,-0.0484 (inactive),-0.00567 (inactive),-0.908 (inactive)
B22,-0.183 (inactive),0.294 (inactive),-1.7 (inactive)
B23,0.141 (inactive),-1.53 (inactive),0.884 (inactive)
B24,0.313 (inactive),-1.84 (inactive),0.688 (inactive)

Sequence,furin cleavage Z-score (7.5 min),furin cleavage Z-score (15 min),furin cleavage Z-score (30 min)
B25,-0.711 (inactive),-1.22 (inactive),0.14 (inactive)
B26,-0.962 (inactive),-0.755 (inactive),-0.828 (inactive)
B27,-0.33 (inactive),0.0818 (inactive),0.598 (inactive)
B28,10.5 (active),10.9 (active),9.3 (active)
B29,9.31 (active),8.38 (active),6.89 (active)
B30,-0.0997 (inactive),-0.849 (inactive),-0.533 (inactive)
B31,0.898 (inactive),1.78,1.29
B32,-0.34 (inactive),-3.09 (inactive),-0.396 (inactive)
B33,-0.324 (inactive),-0.267 (inactive),0.0653 (inactive)
B34,-0.133 (inactive),-0.187 (inactive),-0.000733 (inactive)
B35,0.411 (inactive),0.839 (inactive),-0.246 (inactive)
B36,4.58 (active),6.75 (active),6.05 (active)
B37,2.03,3.9 (active),4.2 (active)
B38,5.16 (active),9.42 (active),8.62 (active)
B39,-0.939 (inactive),0.513 (inactive),-1.89 (inactive)
B40,1.19,-0.286 (inactive),0.308 (inactive)
B41,5.42 (active),7.11 (active),7.04 (active)
B42,0.169 (inactive),0.355 (inactive),0.871 (inactive)
B43,-0.103 (inactive),-1.02 (inactive),-0.398 (inactive)
B44,-0.947 (inactive),-0.587 (inactive),-0.719 (inactive)
B45,11.2 (active),9.2 (active),6.8 (active)
B46,5.82 (active),7.31 (active),7.21 (active)
B47,9.52 (active),9.9 (active),7.81 (active)
B48,-0.759 (inactive),-0.9 (inactive),-0.752 (inactive)
